A selection: hits, their analogues and other compounds. The true share with any hit is near 1.3%.
SARS PLP yeast: inhibitors of SARS-CoV papain-like protease in yeast; hit rate 0.19% among 330,000; S. cerevisiae expressing SARS-CoV PLpro, growth rescue; Potency, µM (top dose mostly 32.9 µM), usual class: activators; AID 485353; calls by dose curve; note: nearly all actives have a fitted effect of over 55% in size
AMA1 RON2 block: AMA1-RON2 (P. falciparum) interaction inhibition | AlphaScreen AMA1-biotinylated RON2 peptide binding | Potency, µM (highest dose often 58.2 µM), hits mostly inhibitors | hit rate 0.2% among 360,000 | AID 720542; note: nearly all actives have a fitted effect of over 45% in size
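AMA1 (3D7) with his tag at 25 nM final met compounds first, then biotinylated RON2 peptide at 25 nM; detection used donor plus acceptor beads, 10 µg/mL apiece, read by AlphaScreen after 30 min at room temperature.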
Vaccinia Venus: vaccinia inhibition (Venus reporter); Vaccinia virus Venus reporter expression, fluorescence; Potency, µM (highest dose often 36.5 µM), hits mostly inhibitors; hit rate 0.46% among 330,000; AID 720580; calls by dose curve; tested in A549 cells; note: nearly all actives have a fitted effect of over 30% in size
AmpC detergent: AmpC beta-lactamase inhibition with detergent present. P00811. AmpC hydrolysis of nitrocefin, absorbance 480 nm, 0.01% Triton. Potency, µM (series often up to 114 µM), most hits filed as inhibitors. hit rate 0.041% among 370,000. AID 485294; note: nearly all actives have a fitted effect of over 25% in size
Target sequence (P00811 whole entry, looked up): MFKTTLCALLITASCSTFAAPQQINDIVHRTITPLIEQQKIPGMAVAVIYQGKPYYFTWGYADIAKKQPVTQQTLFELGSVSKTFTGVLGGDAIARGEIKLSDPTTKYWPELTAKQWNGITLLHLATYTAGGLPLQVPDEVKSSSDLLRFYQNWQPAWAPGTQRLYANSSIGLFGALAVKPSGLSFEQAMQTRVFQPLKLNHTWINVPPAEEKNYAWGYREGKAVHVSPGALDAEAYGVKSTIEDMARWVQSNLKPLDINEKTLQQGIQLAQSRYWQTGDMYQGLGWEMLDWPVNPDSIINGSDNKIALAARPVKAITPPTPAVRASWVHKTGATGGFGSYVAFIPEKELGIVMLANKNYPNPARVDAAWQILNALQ
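AmpC (5.3 nM in the dispensed reagent) in 20 mM phosphate pH 7.0 with 0.01% (detergent screen) or 0.0001% Triton X-100 was preincubated with compounds for 15 min at room temperature. Nitrocefin was then added from an 800 uM solution, and hydrolysis was followed at 480 nm.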
VACV mCherry inh: inhibitors of vaccinia virus infection (mCherry reporter signal). AID 720579. Vaccinia virus mCherry reporter infection, fluorescence. Potency, µM (series often up to 36.5 µM), hits mostly inhibitors. hit rate 0.63% among 310,000; calls by dose curve; tested in A549 cells; note: nearly all actives have a fitted effect of over 35% in size
AmpC inh no detg: AmpC beta-lactamase inhibition without detergent | hit rate 0.52% among 330,000 | Potency, µM (titrated, usually from 57.1 µM), most hits filed as inhibitors | AID 485341 | AmpC nitrocefin hydrolysis, absorbance 480 nm, 0.0001% Triton; note: nearly all actives have a fitted effect of over 20% in size
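AmpC (5.3 nM in the dispensed reagent) in 20 mM phosphate pH 7.0 with 0.01% (detergent screen) or 0.0001% Triton X-100 was preincubated with compounds for 15 min at room temperature. Nitrocefin was then added from an 800 uM solution, and hydrolysis was followed at 480 nm.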
Large screens that a line does not name were inactive. Unless noted, calls come from the whole dose curve; as a rule, active = well fitted curve in the direction sought with a large enough effect; inconclusive = small, poorly fitted or top-dose-only effect, or another doubt; inactive = no such curve, though single readings can be large; an effect the other way counts as inactive or inconclusive.

COc1ccc(C(=O)OCC(=O)N2CCc3ccccc3C2)cc1OC	none (no result: AmpC detergent)
CC(=O)OC1CC(OC2C(O)CC(OC3C(O)CC(OC4CCC5(C)C(CCC6C5CCC5(C)C(C7=CC(=O)OC7)CCC65O)C4)OC3C)OC2C)OC(C)C1OC1OC(CO)C(O)C(O)C1O (stereo not given)	Vaccinia Venus 5.62µM, VACV mCherry inh 4.47µM (no result: SARS PLP yeast, AmpC detergent, AmpC inh no detg)
Cc1ccc(Nc2cc(C)nn2-c2nc(C)cc(=O)[nH]2)cc1	Vaccinia Venus inconclusive, AmpC detergent inconclusive, VACV mCherry inh 2.2µM
Cc1ccccc1Cn1nc(C)c(NC(=O)c2noc3c2CCc2ccccc2-3)c1C	Vaccinia Venus inconclusive, AmpC detergent inconclusive, VACV mCherry inh inconclusive, AmpC inh no detg 4µM
CN1CCC(OC2c3ccccc3CCc3ccccc32)CC1	none (no result: SARS PLP yeast, AmpC detergent, AmpC inh no detg)
CC[C@H](CC[C@@H](C)[C@H]1CC[C@H]2[C@@H]3CC=C4C[C@@H](O)CC[C@]4(C)[C@H]3CC[C@]12C)C(C)C	none (no result: SARS PLP yeast, AMA1 RON2 block, AmpC detergent, AmpC inh no detg)
CCCC(=O)NC(c1ccco1)c1cc([N+](=O)[O-])c2cccnc2c1O (stereo not given)	SARS PLP yeast inconclusive
COc1cccc(/C=C2\SC(=S)N(CCC(=O)NCCc3ccc(O)cc3)C2=O)c1	Vaccinia Venus inconclusive, VACV mCherry inh 11µM
CC(C)Cc1cc(C(=O)N2CCN(c3ccc(F)cc3)CC2)no1	AmpC inh no detg 0.32µM
CC(C)C(=O)Nc1cccc(COc2ccccc2CN(Cc2ccccc2)C(=O)OC(C)(C)C)c1	none (no result: SARS PLP yeast, AmpC detergent, AmpC inh no detg)
COc1ccc(CNC(=O)Cn2cc3c(n2)CCCCC3)cc1	AmpC inh no detg 7.08µM
CCOc1ccccc1C(=O)Nc1c(C(=O)Nc2ccc(F)cc2)oc2ccccc12	none (no result: SARS PLP yeast, AMA1 RON2 block, AmpC inh no detg)
Cc1cc2c(c(-c3ccc(Cl)cc3)c1)OC(CNC(=O)Cc1c(C)noc1C)C2 (stereo not given)	none (no result: SARS PLP yeast, AMA1 RON2 block, AmpC detergent, AmpC inh no detg)
COc1ccc(Br)cc1CNc1ccc(O)cc1	AMA1 RON2 block inconclusive, AmpC detergent inconclusive, AmpC inh no detg 28.2µM
COc1ccc(O)c(-c2cc(-c3cccc(Br)c3)n[nH]2)c1	Vaccinia Venus inconclusive, AmpC inh no detg 2.2µM
Nc1nc(N)c2cc(Sc3ccc4ccccc4c3)ccc2n1	none (no result: Vaccinia Venus, VACV mCherry inh)
CN(C)c1ccc(/C=C/c2ccnc3c(O)cccc23)cc1	Vaccinia Venus inconclusive, VACV mCherry inh 10µM (no result: SARS PLP yeast, AMA1 RON2 block, AmpC detergent, AmpC inh no detg)
CC(=O)Nc1ccc(N2CCOCC2)c(S(=O)(=O)Nc2ccccc2Cl)c1	none (no result: SARS PLP yeast, AmpC detergent, AmpC inh no detg)
Cc1ccc(-c2cc(C(=O)N3CCN(S(=O)(=O)c4ccc(Br)cc4)CC3)[nH]n2)cc1C	Vaccinia Venus inconclusive (no result: SARS PLP yeast, AMA1 RON2 block, AmpC inh no detg)
CN(C)c1ccc(NC(=O)CSc2nnc(-c3ccco3)c(-c3ccco3)n2)cc1	AMA1 RON2 block 17.8µM
O=c1c(N2CCOCC2)nsn1Cc1ccccc1	Vaccinia Venus inconclusive, VACV mCherry inh 13µM
CCn1nc(C)cc1C(=O)N1CCC2(CC1)c1ccccc1[C@@H](NC(=O)c1cccnc1)[C@@H]2O	none (no result: SARS PLP yeast, AMA1 RON2 block, AmpC detergent, AmpC inh no detg)
COc1cccc(NC(=O)Cn2cc3c(n2)CCCCC3)c1	AmpC detergent inconclusive
COc1cc(C(=O)N/N=C/C23CC[C@@H](O)CC2(O)CC[C@@H]2[C@@H]3CCC3(C)C(C4=CC(=O)OC4)CCC23O)ccc1O (stereo not given in full)	Vaccinia Venus inconclusive, VACV mCherry inh 10µM
Fc1ccccc1NC(=S)NCCc1cccc(Cl)c1	none
Brc1ccc2c(c1)C(OC1CN3CCC1CC3)c1ccccc1CS2 (stereo not given)	Vaccinia Venus 11µM, VACV mCherry inh inconclusive
O=C(N/N=C/c1cn(Cc2cccc(F)c2)c2ccccc12)c1cc(O)cc(O)c1	AMA1 RON2 block 25µM, AmpC detergent inconclusive, AmpC inh no detg 13µM (no result: Vaccinia Venus, VACV mCherry inh)
CC(=O)NC(c1ccc(N(C)C)cc1)c1cc(Cl)c2cccnc2c1O (stereo not given)	Vaccinia Venus inconclusive, VACV mCherry inh 3.16µM (no result: SARS PLP yeast, AmpC detergent, AmpC inh no detg)
Cc1cnc(-n2ncc(C(=O)N(C)CC3COCCO3)c2C2CC2)nc1-c1cccs1 (stereo not given)	none (no result: SARS PLP yeast, AMA1 RON2 block, AmpC detergent, AmpC inh no detg)
O=[N+]([O-])c1ccc(N/N=C/c2cccc(O)c2O)c(S(=O)(=O)N2CCOCC2)c1	AmpC inh no detg 11µM (no result: Vaccinia Venus, VACV mCherry inh)
O=C(Cn1cc2c(n1)CCCC2)NCc1ccccn1	AmpC inh no detg 3.55µM (no result: Vaccinia Venus, VACV mCherry inh)
CN(C)c1ccc(/C=C/c2cccc3cc4ccccc4nc23)cc1	Vaccinia Venus 16µM, VACV mCherry inh 11µM (no result: SARS PLP yeast, AMA1 RON2 block, AmpC detergent, AmpC inh no detg)
COc1ccc(Br)cc1CNc1ccc2[nH]c(=O)[nH]c2c1	VACV mCherry inh inconclusive

Assay outcomes (PubChem BioAssay)
